What all share (design): scale not given: direction of the effect not stated beside the values
Test [1] concerns the target Protein translocase subunit SecA (Escherichia coli (strain K12)) (UniProt P10408). The experiment in a line: Assay to Identify E. coli SecA ATPase Inhibitors. The settings on record: 30 µM. Format: functional.
Test [2] concerns the target T1, Ubiquitin-activating enzyme e1, putative (Leishmania donovani (strain BPK282A1)) (UniProt E9BSI1).
T1 sequence (whole entry): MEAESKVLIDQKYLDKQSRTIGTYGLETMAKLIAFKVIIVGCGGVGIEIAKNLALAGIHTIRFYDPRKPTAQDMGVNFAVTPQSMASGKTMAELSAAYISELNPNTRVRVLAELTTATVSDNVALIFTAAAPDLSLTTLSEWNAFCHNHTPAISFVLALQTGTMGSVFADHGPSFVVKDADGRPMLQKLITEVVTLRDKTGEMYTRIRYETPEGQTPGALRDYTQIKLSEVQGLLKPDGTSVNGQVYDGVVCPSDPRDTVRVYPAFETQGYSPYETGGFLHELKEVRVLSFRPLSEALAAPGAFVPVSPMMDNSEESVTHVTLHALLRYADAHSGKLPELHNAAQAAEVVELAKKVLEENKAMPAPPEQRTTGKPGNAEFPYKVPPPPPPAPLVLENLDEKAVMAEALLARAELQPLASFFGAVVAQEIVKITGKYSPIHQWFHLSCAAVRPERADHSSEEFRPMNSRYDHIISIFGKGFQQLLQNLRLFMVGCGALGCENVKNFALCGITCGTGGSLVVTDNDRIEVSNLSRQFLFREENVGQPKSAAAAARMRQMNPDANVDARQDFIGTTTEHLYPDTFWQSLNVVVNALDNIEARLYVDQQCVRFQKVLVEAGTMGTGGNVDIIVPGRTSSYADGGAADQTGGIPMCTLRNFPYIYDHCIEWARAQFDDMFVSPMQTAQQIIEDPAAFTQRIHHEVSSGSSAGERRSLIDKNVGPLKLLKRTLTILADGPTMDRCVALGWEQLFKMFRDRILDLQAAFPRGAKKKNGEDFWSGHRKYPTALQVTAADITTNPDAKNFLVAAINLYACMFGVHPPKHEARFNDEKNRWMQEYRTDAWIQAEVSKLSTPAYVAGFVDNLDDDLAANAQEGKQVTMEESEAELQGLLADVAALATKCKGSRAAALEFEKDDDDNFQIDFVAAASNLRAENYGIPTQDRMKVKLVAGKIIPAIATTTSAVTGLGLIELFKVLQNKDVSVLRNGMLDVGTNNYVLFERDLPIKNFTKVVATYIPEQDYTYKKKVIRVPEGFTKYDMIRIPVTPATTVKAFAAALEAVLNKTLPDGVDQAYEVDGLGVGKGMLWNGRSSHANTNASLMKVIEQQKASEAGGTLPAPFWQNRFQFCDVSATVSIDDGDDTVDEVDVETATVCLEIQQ
In words: Leishmania donovani Ubiquitin Activating Enzyme (LdE1). Format: functional. The settings on record: 30 µM.

Test [3] has as its target AMP-activated protein kinase, AMPK (Homo sapiens) (UniProt P54646+O43741+P54619+Q9UGJ0+Q9Y478+Q13131+Q9UGI9). The experiment in a line: AMP-dependent Kinase enzyme assay. An in vitro enzyme assay that detects ADP turnover that is directly proportional to AMPK activity. This uses naive AMPK that is activated during the assay with MK-8722. Format: functional. The settings on record: 30 µM.

The target in test [4] is Sialic acid-binding Ig-like lectin 9 (Homo sapiens) (UniProt Q9Y336). The experiment in a line: Hs-Siglec9 ALPHAscreen SOP 20170721. The settings on record: 10 µM.
Another test concerns Trypanosoma cruzi. The experiment in a line: Trypanosoma cruzi phosphomannomutase and mannose-1-phosphate guanylyltransferase assay. The test is classed as functional. Conditions: 10 µM.
For test [5], the target named is T2, Arginase-2, mitochondrial (Homo sapiens) (UniProt P78540).
T2 sequence (whole entry): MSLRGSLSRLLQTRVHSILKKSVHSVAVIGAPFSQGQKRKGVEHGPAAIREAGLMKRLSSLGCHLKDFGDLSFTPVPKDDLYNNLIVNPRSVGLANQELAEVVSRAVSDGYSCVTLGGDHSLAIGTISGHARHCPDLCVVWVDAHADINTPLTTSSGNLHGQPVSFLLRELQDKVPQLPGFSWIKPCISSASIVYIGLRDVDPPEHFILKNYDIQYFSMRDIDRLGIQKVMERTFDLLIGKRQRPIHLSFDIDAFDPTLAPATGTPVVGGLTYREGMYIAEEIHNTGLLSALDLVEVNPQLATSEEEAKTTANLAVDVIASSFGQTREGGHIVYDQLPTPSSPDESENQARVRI
The experiment in a line: in vitro enzyme assay to detect the production of urea directly proportional to the activity of Arginase II. Further: in the data most compounds retested in dose-response had high values. The test is classed as functional. The settings on record: 33.3 µM.

In test [6] the target is T3, Proteasome subunit beta (Trypanosoma cruzi) (UniProt O96673).
T3 sequence (whole entry): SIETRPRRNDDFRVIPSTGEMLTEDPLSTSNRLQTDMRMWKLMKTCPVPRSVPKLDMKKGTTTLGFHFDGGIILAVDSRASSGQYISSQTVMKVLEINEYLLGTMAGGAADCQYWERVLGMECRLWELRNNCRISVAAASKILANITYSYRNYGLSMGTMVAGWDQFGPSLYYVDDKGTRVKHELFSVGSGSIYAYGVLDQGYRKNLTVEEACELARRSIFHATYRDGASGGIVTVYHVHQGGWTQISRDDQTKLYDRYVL
The experiment in a line: Trypanosoma cruzi proteasome chymotrypsin-like activity (TcProtChymo) assay. Further: in the data most compounds retested in dose-response had high values. Conditions: 9.37 µM. Format: functional.

The species entered for another test is Homo sapiens. The experiment in a line: To identify inhibition of the IFN signalling (Jak-Stat) pathway via expression of an eGFP reporter gene under the control of an IFN-stimulated response element (ISRE) containing MxA promoter. Format: functional. The settings on record: 30 µM. In general terms: A reporter such as luciferase makes a cellular process visible.

Test [7] concerns the target T4, Tyrosyl-tRNA synthetase, putative (Trypanosoma cruzi (strain CL Brener)) (UniProt Q4DSP6).
T4 sequence (whole entry): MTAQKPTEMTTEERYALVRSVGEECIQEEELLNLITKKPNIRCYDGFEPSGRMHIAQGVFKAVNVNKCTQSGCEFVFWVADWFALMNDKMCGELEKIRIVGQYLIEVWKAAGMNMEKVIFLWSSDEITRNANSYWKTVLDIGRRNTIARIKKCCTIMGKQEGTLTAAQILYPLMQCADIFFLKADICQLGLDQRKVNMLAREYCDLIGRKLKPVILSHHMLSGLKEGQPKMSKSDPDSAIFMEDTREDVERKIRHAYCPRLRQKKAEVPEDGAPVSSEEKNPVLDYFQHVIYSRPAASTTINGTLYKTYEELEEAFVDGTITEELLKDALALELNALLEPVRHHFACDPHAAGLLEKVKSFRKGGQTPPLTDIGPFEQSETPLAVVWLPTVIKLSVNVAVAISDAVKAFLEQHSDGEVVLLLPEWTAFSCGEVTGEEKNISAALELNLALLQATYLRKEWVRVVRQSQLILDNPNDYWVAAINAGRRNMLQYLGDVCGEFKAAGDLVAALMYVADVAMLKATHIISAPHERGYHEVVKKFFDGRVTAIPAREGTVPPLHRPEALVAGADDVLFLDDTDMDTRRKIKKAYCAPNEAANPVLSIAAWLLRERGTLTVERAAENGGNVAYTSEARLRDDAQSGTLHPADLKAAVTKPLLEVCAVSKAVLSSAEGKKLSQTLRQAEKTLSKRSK
In words: Trypanosoma cruzi tyrosyl tRNA synthetase (TcYRS) _High Tyrosine SOP. Further: in the data most compounds retested in dose-response had high values. The test is classed as functional. The settings on record: 30 µM.

The target of test [8] is T4, Tyrosyl-tRNA synthetase, putative (Trypanosoma cruzi (strain CL Brener)). The experiment in a line: Trypanosoma cruzi tyrosyl tRNA synthetase (TcYRS) SOP. The test is classed as functional. The settings on record: 30 µM.
Test [9] concerns the target Chromo domain-containing protein 1 (Saccharomyces cerevisiae (strain ATCC 204508 / S288c) (Baker's yeast)) (UniProt P32657). The experiment in a line: ScCHD-1 Enzyme Inhibition Assay. Further: in the data most compounds retested in dose-response had high values. The test is classed as functional. Conditions: 30 µM.

For some of these results: Measured potencies and affinities stand elsewhere.

Chain of Sialic acid-binding Ig-like lectin 9 (Homo sapiens) (Q9Y336 whole entry): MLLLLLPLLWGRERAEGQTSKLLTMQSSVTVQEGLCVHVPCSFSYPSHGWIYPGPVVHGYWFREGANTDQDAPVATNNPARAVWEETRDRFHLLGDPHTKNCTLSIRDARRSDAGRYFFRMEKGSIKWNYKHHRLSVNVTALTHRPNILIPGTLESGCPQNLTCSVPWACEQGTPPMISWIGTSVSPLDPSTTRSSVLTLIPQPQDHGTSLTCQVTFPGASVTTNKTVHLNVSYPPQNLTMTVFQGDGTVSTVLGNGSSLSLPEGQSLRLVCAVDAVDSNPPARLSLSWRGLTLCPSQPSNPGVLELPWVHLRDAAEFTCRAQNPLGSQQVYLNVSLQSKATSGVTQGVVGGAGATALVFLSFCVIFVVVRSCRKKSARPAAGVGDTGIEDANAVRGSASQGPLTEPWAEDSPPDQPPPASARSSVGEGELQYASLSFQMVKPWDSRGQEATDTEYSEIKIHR
Chain of Chromo domain-containing protein 1 (Saccharomyces cerevisiae (strain ATCC 204508 / S288c) (Baker's yeast)) (P32657 whole entry, the tested form may be a part): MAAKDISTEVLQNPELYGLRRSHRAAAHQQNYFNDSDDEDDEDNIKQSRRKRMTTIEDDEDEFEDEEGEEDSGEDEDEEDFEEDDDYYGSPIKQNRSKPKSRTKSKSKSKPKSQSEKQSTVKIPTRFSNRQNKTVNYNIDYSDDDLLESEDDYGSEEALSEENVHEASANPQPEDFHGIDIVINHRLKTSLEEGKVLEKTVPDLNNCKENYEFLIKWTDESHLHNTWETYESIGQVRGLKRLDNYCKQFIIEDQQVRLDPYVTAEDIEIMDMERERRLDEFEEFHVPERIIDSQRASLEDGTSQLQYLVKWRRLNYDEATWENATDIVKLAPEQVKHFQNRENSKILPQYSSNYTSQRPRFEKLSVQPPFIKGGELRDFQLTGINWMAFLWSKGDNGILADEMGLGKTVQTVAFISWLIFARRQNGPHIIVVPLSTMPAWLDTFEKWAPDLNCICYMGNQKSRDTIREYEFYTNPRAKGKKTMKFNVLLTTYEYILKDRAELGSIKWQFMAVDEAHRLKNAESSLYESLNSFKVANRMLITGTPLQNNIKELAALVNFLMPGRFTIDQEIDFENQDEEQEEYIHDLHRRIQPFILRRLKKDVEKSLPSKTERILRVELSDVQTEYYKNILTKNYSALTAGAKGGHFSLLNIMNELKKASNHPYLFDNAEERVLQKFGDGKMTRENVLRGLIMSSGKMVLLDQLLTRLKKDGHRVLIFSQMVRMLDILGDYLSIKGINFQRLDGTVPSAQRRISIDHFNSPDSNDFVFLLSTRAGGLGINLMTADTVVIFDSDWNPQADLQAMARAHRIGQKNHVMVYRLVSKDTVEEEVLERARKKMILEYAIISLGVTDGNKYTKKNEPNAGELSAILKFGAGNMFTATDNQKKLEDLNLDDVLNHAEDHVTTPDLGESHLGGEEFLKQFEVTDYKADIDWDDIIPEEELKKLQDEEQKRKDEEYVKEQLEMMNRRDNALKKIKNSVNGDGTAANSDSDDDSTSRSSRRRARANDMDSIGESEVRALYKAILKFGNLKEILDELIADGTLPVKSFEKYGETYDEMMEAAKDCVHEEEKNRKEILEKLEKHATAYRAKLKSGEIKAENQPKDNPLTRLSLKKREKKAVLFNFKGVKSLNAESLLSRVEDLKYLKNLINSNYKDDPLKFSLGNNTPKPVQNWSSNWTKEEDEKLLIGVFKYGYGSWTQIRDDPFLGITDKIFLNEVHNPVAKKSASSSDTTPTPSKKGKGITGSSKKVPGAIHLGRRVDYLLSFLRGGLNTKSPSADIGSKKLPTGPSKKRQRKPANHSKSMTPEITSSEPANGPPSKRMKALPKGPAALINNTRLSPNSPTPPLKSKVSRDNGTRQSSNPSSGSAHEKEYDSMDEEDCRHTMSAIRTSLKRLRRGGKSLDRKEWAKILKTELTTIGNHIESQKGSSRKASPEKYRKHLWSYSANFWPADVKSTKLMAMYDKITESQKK
Chain of Protein translocase subunit SecA (Escherichia coli (strain K12)) (P10408 whole entry): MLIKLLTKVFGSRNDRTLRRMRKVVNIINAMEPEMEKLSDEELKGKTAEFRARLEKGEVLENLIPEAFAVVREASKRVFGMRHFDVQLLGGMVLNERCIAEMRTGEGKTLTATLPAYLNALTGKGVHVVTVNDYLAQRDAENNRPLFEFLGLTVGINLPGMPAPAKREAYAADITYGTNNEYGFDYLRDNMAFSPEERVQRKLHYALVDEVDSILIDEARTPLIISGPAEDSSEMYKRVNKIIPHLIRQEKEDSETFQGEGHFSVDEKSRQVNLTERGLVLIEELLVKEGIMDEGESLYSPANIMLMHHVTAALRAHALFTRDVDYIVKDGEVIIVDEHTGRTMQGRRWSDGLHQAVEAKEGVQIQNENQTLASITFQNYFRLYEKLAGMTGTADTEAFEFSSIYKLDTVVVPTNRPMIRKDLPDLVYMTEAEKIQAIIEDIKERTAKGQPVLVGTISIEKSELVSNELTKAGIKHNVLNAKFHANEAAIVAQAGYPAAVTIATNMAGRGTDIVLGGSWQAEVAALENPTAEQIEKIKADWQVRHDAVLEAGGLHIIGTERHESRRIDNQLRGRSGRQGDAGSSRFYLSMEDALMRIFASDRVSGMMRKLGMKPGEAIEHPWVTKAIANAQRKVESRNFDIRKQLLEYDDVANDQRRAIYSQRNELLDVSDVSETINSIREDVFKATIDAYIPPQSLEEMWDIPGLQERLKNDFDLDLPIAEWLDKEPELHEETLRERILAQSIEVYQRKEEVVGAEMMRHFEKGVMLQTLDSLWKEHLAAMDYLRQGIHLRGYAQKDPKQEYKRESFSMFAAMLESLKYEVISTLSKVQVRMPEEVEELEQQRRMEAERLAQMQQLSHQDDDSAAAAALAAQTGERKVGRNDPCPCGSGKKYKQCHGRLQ

As for `Cc1cccc(CN2C[C@H]3OC(=O)N(CCCN4CCOCC4)[C@H]3C2)n1`, the Percent Effect was -5.71% in [1]; 5.33% in test [2]; 0.534% in test [3]; 17% in test [4]; 0.682% in the test on Trypanosoma cruzi; 2.08% in [5]. The Percent Effect is 11.9% in test [6]; 2.81% in the test filed under Homo sapiens; 10.4% in test [7]; 16.1% in [8]; -8.08% in test [9].

Regarding `COc1ccc(Br)c(C(=O)N2CCC(c3n[nH]c(C4CC4)n3)CC2)c1`, the Percent Effect in test [1] was -4.1%; in test [2], 16.5%; in [3], 1.39%; in test [4] it was 2.29%; with Trypanosoma cruzi, 0.513%; in [5], -3.23%. Further, the Percent Effect in test [6] was 11.8%; in the test listed under Homo sapiens, 4.22%; in test [7], 4.17%; in [8], 25.3%; in test [9] it was -27.6%.

Turning to `Cn1cnnc1S(=O)(=O)C1CCN(S(=O)(=O)c2c(Cl)cccc2Cl)CC1`, the Percent Effect in test [1] is -1.95%; in test [2], 0%; in test [3], 5.5%; in [4], -4.3%; in the test with Trypanosoma cruzi, -1.76%; in [5] it was -2.27%. The Percent Effect in [6] is 4.97%; in the test filed under Homo sapiens, 6.49%; in [7], 0%; in test [8], 0%; in test [9], 0.0853%.

For `CCOc1ccc(N2CCCN=C2NC(=O)c2ccccc2C)cc1`, the Percent Effect in test [1] was -3.08%; in test [2] it was 7.79%; in test [3], -2.01%; in test [4], 4.38%; in the test on Trypanosoma cruzi, -0.0983%; in test [5], -5.52%. Moreover, the Percent Effect in [6] was 9.98%; in the test listed under Homo sapiens it was -13.7%; in test [7], 6.45%; in test [8], 16.1%; in test [9] it was 106%.

For the molecule `O=C(NCc1ccccn1)[C@H]1COC[C@H]2CN(Cc3ccoc3)C[C@H]21`, the Percent Effect in test [1] is -2.43%; in [2], 2.7%; in [3] it was 6.89%; in [4], -1.93%; in the test with Trypanosoma cruzi, -6.16%; in test [5] it was 2.87%. Further, the Percent Effect was 20.3% in test [6]; -4.49% in the test filed under Homo sapiens; 5.41% in test [7]; 7.69% in test [8]; -5.52% in test [9].

As for `Cc1cc(C2CCCN(C(=O)CN3CCN(C)CC3)C2)n[nH]1` (stereo not drawn), the Percent Effect in [1] was -0.557%; in [2] it was 13.5%; in test [3], -4.16%; in test [4], 2.41%; in the test with Trypanosoma cruzi, 2.32%; in [5], -4.25%. The Percent Effect in test [6] was 16.9%; in the test filed under Homo sapiens it was 16.2%; in [7] it was 6.93%; in test [8], 18.3%; in [9] it was -5.49%.

Regarding `Cc1cc(C2CCCN2C(=O)NCc2cccc(F)c2)on1` (stereo not drawn), the Percent Effect in test [1] is -3.25%; in test [2], 8%; in test [3], -2.75%; in [4] it was 0.538%; in the test with Trypanosoma cruzi, -1.07%; in test [5] it was 1.56%. In addition, the Percent Effect in test [6] was 16.2%; in the test listed under Homo sapiens it was 10.1%; in [7], 8.2%; in [8] it was 13.6%; in [9], -5.2%.

Turning to `N#Cc1ccc(C(=O)NCCCNc2ccc(C(F)(F)F)cn2)cc1`, the Percent Effect in test [1] was -0.682%; in [2] it was 13.2%; in test [3] it was 3.77%; in test [4], -0.309%; in the test on Trypanosoma cruzi, -7.52%; in test [5], -0.766%. In addition, the Percent Effect in test [6] was 9.02%; in the test filed under Homo sapiens, 35.5%; in test [7] it was 7.35%; in test [8] it was 17.1%; in test [9], -10.9%.
